Compound activity deposited in PubChem by National Center for Advancing Translational Sciences (NCATS).
Shiga inhibitor: blocks Shiga toxin action in Vero cells; AID 2315; Vero cells, Shiga toxin protein synthesis inhibition reporter; inhibition, % at 38.7 µM; hit rate 9.2% among 290,000; in the data active means inhibition mostly above about 28%, no sharp cut-off; inactive means mostly below about 43%; further: 0% is about no effect
SARS PLpro yeast: inhibitors of SARS-CoV papain-like protease in yeast; AID 485353; S. cerevisiae expressing SARS-CoV PLpro, growth rescue; hit rate 0.19% among 330,000; Potency, µM (doses to about 32.9 µM), inactives show top-dose activity, positive = growth rescue, hits mostly activators; calls by dose curve; further: potency means the concentration at half of the fitted maximal effect; 0% is about no effect; nearly all actives have a fitted effect of over 55% in size
NS1 function inh: inhibitors of influenza NS1 protein function | Potency, µM (top dose mostly 46.1 µM), for inactives: at the highest dose activity, positive = more growth | hit rate 0.4% among 270,000; calls by dose curve; further: potency means the concentration at half of the fitted maximal effect; actives are rising curves; nearly all actives have a fitted effect of over 50% in size
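In this qHTS, NS1 from influenza A is expressed in budding yeast, where it slows growth. Cells are switched from glucose to 2% galactose medium (pH 6.0, -URA), treated with compound, and growth recovery is read at OD600.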
Pf growth 48h: P. falciparum growth inhibition at 48 hours (one generation) | P. falciparum luciferase growth in erythrocytes, 48 h | Potency, µM (titrated, usually from 28.7 µM), inactives show top-dose activity change, negative = inhibition, most hits filed as inhibitors | hit rate 5.9% among 310,000; further: potency means the concentration at half of the fitted maximal effect; on the % scale 0 is the no-effect control and ±100 the full control effect
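Luciferase-expressing parasites in RBCs, 2% Hct / 0.1% parasitemia final; RPMI 1640 + 0.5% Albumax; 37 C, 5% CO2, one generation; luminescence read-out, lower signal = inhibition.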
CHX counter: affects cycloheximide protein synthesis inhibition readout, counter-screen | cell reporter, cycloheximide protein synthesis inhibition counterscreen | max response, % | hit rate 12% among 300,000; in the data active means max response mostly above about 13%, no sharp cut-off; inactive means mostly below about 14%; further: read at 38.3 µM for the half of the compounds with a filed dose; 0% is about no effect
Pf growth 96h: P. falciparum growth inhibition at 96 hours; P. falciparum luciferase reporter growth, 96 h; Potency, µM (series often up to 28.7 µM), for inactives: at the top dose activity change, negative = inhibition, actives largely listed as inhibitors; hit rate 6.9% among 320,000; further: potency means the concentration at half of the fitted maximal effect; on the % scale 0 is the no-effect control and ±100 the full control effect
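96 h incubation, 37 C, 5% CO2, of luciferase-reporter P. falciparum-infected RBCs (2% hematocrit, 0.05% parasitemia final) with test compounds; endpoint luminescence.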
Active calls of the source: *; ? = inconclusive; . = not tested or not shown; [ ] = dose if it differs, or a comment. Hits are enriched below; roughly 21% of the tested compounds scored in any of these assays. Unless noted, the call rests on the fitted dose curve; in most records, active means well fitted inhibition curve with a large enough effect; inconclusive means small, poorly fitted or top-dose-only effect, or another doubt; inactive means no such curve, though single readings can be large or run the other way.

SMILES | Shiga inhibitor | SARS PLpro yeast | NS1 function inh | Pf growth 48h | CHX counter | Pf growth 96h
O=C(CN(CC1CCCO1)C(=O)CCC(=O)Nc1nccs1)NCC1CCCO1 (configuration not stated) | 79.2 | -2.3% | 3.5% | 0.5% | -2.3 | 13.1µM*
OC1CCCN(CC(O)COC(c2ccc(F)cc2)c2ccc(F)cc2)C1 (configuration not stated) | -2.8 | 2.4% | -2.5% | 2.62µM* | -5.3 | 2.08µM*
CCOC(=O)c1c(NC(=O)c2ccco2)n(C2CCCCC2)c2nc3ccccc3nc12 | 107.0 | -24.6% | 14.2% | ? | 7.7 | 10.4µM*
Cc1ccccc1CCNC(=O)C1CC(O)CN1C(=O)Nc1ccccc1 (configuration not stated) | -4.1 | 2.6% | 1.6% | 0.0% | -2.9 | 102.3%
COc1ccc(-c2cc(C(=O)NCC(C)C)no2)cc1 | 70.8* | 4.7% | -9.9% | . | 37.9* | -12.5%
Cc1ccc(Cl)cc1N1CCN(C(=O)C2CCC(=O)N(C3CCCCCC3)C2)CC1 (configuration not stated) | 1.4 | -4.3% | 11.8% | 11.7µM* | -2.2 | ?
Cc1ccccc1NCc1ccc([N+](=O)[O-])s1 | -1.1 | -6.9% | -14.9% | 10.9% | 14.0* | ?
CC(=O)NCc1cc(-c2ccc(Cl)cc2)no1 | 28.9 | -0.4% | -2.6% | -7.2% | -1.2 | -8.7%[1.15 µM]
O=C(N/N=C/c1cc2c(cc1Br)OCO2)c1ccccn1 | 54.6* | -1.2% | -7.3% | 239.3% | 42.8* | 303.1%
COc1ccc(NC(=O)CS(=O)c2ccccc2Cl)cc1 (configuration not stated) | 35.8 | -2.1% | 2.6% | 127.8% | 15.5* | 4.0%
COc1ccc(S(=O)(=O)N2CCOCC2)cc1NC(=O)c1sccc1C | . | -17.6% | . | ? | . | ?
COc1ccccc1OCCCCn1ncc2ccc(OC)c(OC)c2c1=O | -7.1 | -0.7% | -31.3% | 3.6%[0.00184 µM] | -0.5 | -13.3%
Cc1nn(-c2ccc(Cl)nn2)c(=O)c2ccccc12 | 49.3 | -2.2% | . | 108.2% | 26.5* | 77.5%
O=C(CN1CCCC1)NCc1ccccc1 | -10.0 | 2.4% | 8.5% | -162.2% | 4.7 | 13.1µM*
COCCCN(C(=S)Nc1c(C)cc(C)cc1C)C(C)c1ccccn1 (configuration not stated) | -6.8 | -0.3% | -0.8% | -11.1% | -3.7 | -21.8%
COc1ccc(OC)c(CN2CCN(C(=O)[C@@H](NC(=O)c3cccc(C)c3)C(C)C)CC2)c1 | . | 2.4% | . | 10.4µM* | . | ?
CN1CCN(c2nc3c(c(=O)[nH]c(=O)n3C)n2CCSc2nnnn2-c2ccccc2)CC1 | 16.1 | 1.2% | 3.7% | -1.4% | 1.3 | 5.3%
COc1ccccc1NC(=O)Nc1ccc(C(N)=O)cc1 | 19.4 | 1.3% | . | 0.8%[5.75 µM] | 12.8* | 38.3%[1.15 µM]
O=C(N/N=C/c1cc2c(cc1Br)OCO2)c1cc2ccccc2o1 | 11.7 | 2.1% | -10.4% | ? | 19.7 | -3.3%
C/C(=N\NC1=NCCN1)c1ccc(N)c([N+](=O)[O-])c1 | 6.4 | 3.4% | 0.7% | 2.08µM* | 11.9* | ?
CCOc1ccc(-c2nc(-c3cccnc3)no2)cc1OCC | 40.7 | -8.3% | -8.1% | ? | 12.2* | .
CC1(C)N=C(N)N=C(N)N1c1cccc(OCc2cccc([N+](=O)[O-])c2)c1 | . | . | -7.9% | . | . | .
O=C(COC(=O)c1cccs1)NCC1CCCCC1 | 22.9 | -6.6% | . | 7.3% | 19.8* | 18.4%
COCC(C)NC(=O)c1ccc2c(c1)S(=O)(=O)c1ccccc1C2=O (configuration not stated) | -13.1 | 6.2% | 1.4% | -28.8% | 9.0 | ?
CS(=O)CSc1nc2c(cc1C#N)CCCC2 (configuration not stated) | -9.5 | -1.6% | 4.9% | 19.7% | 10.0 | ?
SMILES | Shiga inhibitor | SARS PLpro yeast | NS1 function inh | Pf growth 48h | CHX counter | Pf growth 96h
CC(=N/O)/C(C)=N\NC(=O)c1ccccn1 | 56.3 | -6.3% | . | ? | 14.4 | -6.9%
CCOC(=O)c1nn(-c2ccc(F)cc2)c2c1CC/C2=C/c1ccccc1 | -14.2 | -20.3% | 4.4% | -8.3% | -4.8 | 14.8%
COC(=O)c1ccc(/C=C/C(=O)c2ccc(OC)cc2)cc1 | 53.9 | 1.4% | -16.7% | 10.5% | 25.5* | -19.8%
NC(CO)(CO)CO | 12.1 | . | . | 5.7% | -6.7 | -20.2%
COc1cccc(NC(=O)c2sc(Cl)nc2C)c1 | . | -0.5% | -14.8% | -17.1% | 13.3* | -17.0%
O=C(C1CCN(Cc2cccs2)CC1)N1CCN(Cc2ccc3c(c2)OCO3)CC1 | 12.1 | -9.2% | . | -0.9% | 2.8 | 36.7%
CCOc1ccc(CN(C(=O)c2ccco2)C2CCS(=O)(=O)C2)cc1 (configuration not stated) | -2.4 | 2.2% | 4.9% | 10.2% | -5.3 | 2.0%
COC(=O)Nc1ccc(S(=O)(=O)Nc2cnc3ccccc3n2)cc1 | 22.8 | 0.4% | -0.4% | 46.4% | 3.2 | 12.3%
